About 79,000 compounds went through this panel and 15% of them were active in at least one assay; those are over-represented in the sample as a whole. Unmarked numbers belong to inactive results. Activity calls are given as the source filed them. Cut-off read from the data, not from the text of the source: active = growth inhibition above about 70%; inactive = the rest.
What was measured:
[1] = NCI Yeast Anticancer Drug Screen. Data for the mlh1 strain (AID 171);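 note: 0% = growth of vehicle-treated control cultures of the same strain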; details: S. cerevisiae mlh1 strain growth inhibition, active compounds read high
Procedure, shortened: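 Yeast screen: mutant strain plus compound, growth scored against vehicle control wells.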

[2] = NCI Yeast Anticancer Drug Screen. Data for the mlh1 rad18 strain (AID 175); details: S. cerevisiae mlh1 rad18 strain growth inhibition, active compounds read high
Procedure, shortened: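 Compound-treated yeast growth, normalised to vehicle controls. Strain bears defined DNA repair mutations.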

[3] = NCI Yeast Anticancer Drug Screen. Data for the rad18 strain (AID 177); details: S. cerevisiae rad18 mutant growth inhibition, active compounds read high
Procedure, shortened: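 Inhibition values reflect reduced yeast growth compared with vehicle-treated controls, using a strain engineered with a DNA damage repair defect.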

[4] = NCI Yeast Anticancer Drug Screen. Data for the rad52 strain (AID 147);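 note: 0% = growth of vehicle-treated control cultures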; details: S. cerevisiae rad52 mutant growth inhibition, active compounds read high
Procedure, shortened: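 Genetically altered yeast (DNA damage repair defect) treated with compound; inhibition calculated relative to vehicle.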

[5] = NCI Yeast Anticancer Drug Screen. Data for the rad50EPP+ strain (AID 151);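 note: 0% = growth of vehicle-treated control cultures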; details: S. cerevisiae rad50 mutant strain, active compounds read high
Procedure, shortened: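 Strain rad50EPP+; compound exposure; % growth inhibition vs vehicle.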

[6] = NCI Yeast Anticancer Drug Screen. Data for the mgt1 strain (AID 153); details: S. cerevisiae mgt1 mutant growth inhibition, active compounds read high
Procedure, shortened: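 Read-out: yeast growth inhibition vs vehicle control. Strain mgt1, drawn from a panel altered in DNA damage repair or cell cycle control.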

[7] = NCI Yeast Anticancer Drug Screen. Data for the rad50 strain (AID 155);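 note: 0% = growth of vehicle-only cultures of the same strain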; details: S. cerevisiae rad50 strain growth inhibition, active compounds read high
Procedure, shortened: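 Inhibition values express reduced yeast growth in compound-treated cultures relative to vehicle-treated controls.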

[8] = NCI Yeast Anticancer Drug Screen. Data for the mec2-1 strain (AID 157); details: S. cerevisiae mec2-1 strain, active compounds read high
Procedure, shortened: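 Cells of the genetically defined mec2-1 yeast strain are incubated with test compound. Inhibition of growth is calculated against vehicle-treated controls.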

[9] = NCI Yeast Anticancer Drug Screen. Data for the rad14 strain (AID 159);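 note: 0% = growth of vehicle-treated control cultures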; details: S. cerevisiae rad14 strain growth inhibition, active compounds read high
Procedure, shortened: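 A mutant yeast strain defective in DNA damage repair is treated with compound; inhibition of its growth is scored against untreated, vehicle-exposed cultures.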

[10] = NCI Yeast Anticancer Drug Screen. Data for the sgs1 mgt1 strain (AID 161);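 note: 0% = growth of cultures given vehicle only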; details: S. cerevisiae sgs1 mgt1 strain, active compounds read high
Procedure, shortened: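 Inhibition of yeast growth, normalised to vehicle-treated controls, is reported for a strain bearing genetic alterations in DNA damage repair.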

[11] = NCI Yeast Anticancer Drug Screen. Data for the CLN2oe strain (AID 163);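 note: 0% = growth of vehicle-only control cultures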; details: S. cerevisiae CLN2oe strain, active compounds read high
Procedure, shortened: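 Strain altered in cell-cycle control, incubated with compound; growth compared to solvent-treated controls.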

[12] = NCI Yeast Anticancer Drug Screen. Data for the cln2 rad14 strain (AID 165);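 note: 0% = growth equal to vehicle treated cultures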; details: S. cerevisiae cln2 rad14 strain, active compounds read high
Procedure, shortened: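 The screen exposed genetically defined yeast (cln2 rad14) to test compounds and scored growth inhibition relative to vehicle-treated controls.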

[13] = NCI Yeast Anticancer Drug Screen. Data for the bub3 strain (AID 167); details: S. cerevisiae bub3 mutant strain, active compounds read high
Procedure, shortened: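 Steps: expose the mutant yeast strain to compound; grow alongside vehicle-treated cultures; measure growth; express inhibition against the vehicle cultures.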

[14] = NCI Yeast Anticancer Drug Screen. Data for the wt2 strain (AID 169);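 note: 0% = growth of vehicle-treated yeast cultures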; details: S. cerevisiae wt2 strain growth inhibition, active compounds read high
Procedure, shortened: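 Steps: yeast strain treated with compound; growth recorded; inhibition calculated relative to cultures given vehicle alone.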

[15] = NCI Yeast Anticancer Drug Screen. Data for the sgs1 strain (AID 173);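 note: 0% = growth of vehicle-only control cultures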; details: S. cerevisiae sgs1 mutant, active compounds read high
Procedure, shortened: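 Inhibition of yeast growth served as the measure. The mutant strain was treated with each compound, and growth was normalised to cultures receiving vehicle alone.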

[16] = at 5.0 µM (retest, dose inferred, filed as 0.5)
[17] = at 50.0 µM (retest, dose inferred, filed as 5.0)

## Clc1ccc(SC(/C=C/NNC2=NC(c3ccccc3)C(c3ccccc3)=NN2)c2ccccc2)cc1 (centres undefined)
[1]; at 1.2 µM
  growth inhibition: -3%
[1]; at 3.7 µM
  growth inhibition: 5%
[1]; at 11.0 µM
  growth inhibition: -4%
[1]; at 33.0 µM
  growth inhibition: 31%
[1]; at 100.0 µM
  growth inhibition: 84% (active)
[2]; [16]
  growth inhibition: 0%
[2]; [17]
  growth inhibition: 0%
[2]; at 50.0 µM
  growth inhibition: 58.4%
[3]; at 1.2 µM
  growth inhibition: 2%
[3]; at 3.7 µM
  growth inhibition: 9%
[3]; at 11.0 µM
  growth inhibition: 23%
[3]; at 33.0 µM
  growth inhibition: 41%
[3]; at 100.0 µM
  growth inhibition: 80% (active)

## N#CC(C(=O)Nc1ccccc1)C1=C(Cl)C(=O)c2ccccc2C1=O (centres undefined)
[4]; at 1.2 µM
  growth inhibition: 7%
[4]; at 3.7 µM
  growth inhibition: 57%
[4]; at 11.0 µM
  growth inhibition: 98% (active)
[4]; at 33.0 µM
  growth inhibition: 98% (active)
[4]; at 100.0 µM
  growth inhibition: 97% (active)
[5]; at 1.2 µM
  growth inhibition: 13%
[5]; at 3.7 µM
  growth inhibition: 43%
[5]; at 11.0 µM
  growth inhibition: 97% (active)
[5]; at 33.0 µM
  growth inhibition: 97% (active)
[5]; at 100.0 µM
  growth inhibition: 96% (active)
[6]; at 1.2 µM
  growth inhibition: 23%
[6]; at 3.7 µM
  growth inhibition: 6%
[6]; at 11.0 µM
  growth inhibition: 98% (active)
[6]; at 33.0 µM
  growth inhibition: 97% (active)
[6]; at 100.0 µM
  growth inhibition: 97% (active)
[7]; at 1.2 µM
  growth inhibition: 4%
[7]; at 3.7 µM
  growth inhibition: 38%
[7]; [16]
  growth inhibition: 9%
[7]; at 11.0 µM
  growth inhibition: 97% (active)
[7]; at 33.0 µM
  growth inhibition: 97% (active)
[7]; [17]
  growth inhibition: 98% (active)
[7]; at 50.0 µM
  growth inhibition: 91.8% (active)
[7]; at 100.0 µM
  growth inhibition: 96% (active)
[8]; at 1.2 µM
  growth inhibition: -8%
[8]; at 3.7 µM
  growth inhibition: 73% (active)
[8]; [16]
  growth inhibition: 73% (active)
[8]; at 11.0 µM
  growth inhibition: 98% (active)
[8]; at 33.0 µM
  growth inhibition: 97% (active)
[8]; [17]
  growth inhibition: 99% (active)
[8]; at 50.0 µM
  growth inhibition: 93% (active)
[8]; at 100.0 µM
  growth inhibition: 96% (active)
[9]; at 1.2 µM
  growth inhibition: -26%
[9]; at 3.7 µM
  growth inhibition: 42%
[9]; at 11.0 µM
  growth inhibition: 98% (active)
[9]; at 33.0 µM
  growth inhibition: 97% (active)
[9]; at 100.0 µM
  growth inhibition: 95% (active)
[10]; [16]
  growth inhibition: 8%
[10]; [17]
  growth inhibition: 98% (active)
[10]; at 50.0 µM
  growth inhibition: 93.1% (active)
[11]; at 1.2 µM
  growth inhibition: 4%
[11]; at 3.7 µM
  growth inhibition: 45%
[11]; at 11.0 µM
  growth inhibition: 98% (active)
[11]; at 33.0 µM
  growth inhibition: 97% (active)
[11]; at 100.0 µM
  growth inhibition: 96% (active)
[12]; [16]
  growth inhibition: 53%
[12]; [17]
  growth inhibition: 98% (active)
[12]; at 50.0 µM
  growth inhibition: 91.8% (active)
[13]; at 1.2 µM
  growth inhibition: -49%
[13]; at 3.7 µM
  growth inhibition: -5%
[13]; [16]
  growth inhibition: 62%
[13]; at 11.0 µM
  growth inhibition: 97% (active)
[13]; at 33.0 µM
  growth inhibition: 97% (active)
[13]; [17]
  growth inhibition: 98% (active)
[13]; at 50.0 µM
  growth inhibition: 92% (active)
[13]; at 100.0 µM
  growth inhibition: 95% (active)
[14]; at 1.2 µM
  growth inhibition: -3%
[14]; at 3.7 µM
  growth inhibition: 26%
[14]; at 11.0 µM
  growth inhibition: 95% (active)
[14]; at 33.0 µM
  growth inhibition: 97% (active)
[14]; at 100.0 µM
  growth inhibition: 95% (active)
[1]; at 1.2 µM
  growth inhibition: -3%
[1]; at 3.7 µM
  growth inhibition: 41%
[1]; at 11.0 µM
  growth inhibition: 98% (active)
[1]; at 33.0 µM
  growth inhibition: 97% (active)
[1]; at 100.0 µM
  growth inhibition: 97% (active)
[2]; [16]
  growth inhibition: 64%
[2]; [17]
  growth inhibition: 98% (active)
[2]; at 50.0 µM
  growth inhibition: 91% (active)
[3]; at 1.2 µM
  growth inhibition: -15%
[3]; at 3.7 µM
  growth inhibition: -8%
[3]; at 11.0 µM
  growth inhibition: 90% (active)
[3]; at 33.0 µM
  growth inhibition: 98% (active)
[3]; at 100.0 µM
  growth inhibition: 97% (active)

## [N-]=N[N+]#I1OC(C(F)(F)F)(C(F)(F)F)c2ccccc21
[4]; at 1.2 µM
  growth inhibition: 44%
[4]; at 3.7 µM
  growth inhibition: 82% (active)
[4]; at 11.0 µM
  growth inhibition: 97% (active)
[4]; at 33.0 µM
  growth inhibition: 99% (active)
[4]; at 100.0 µM
  growth inhibition: 100% (active)
[5]; at 1.2 µM
  growth inhibition: 3%
[5]; at 3.7 µM
  growth inhibition: 13%
[5]; at 11.0 µM
  growth inhibition: 42%
[5]; at 33.0 µM
  growth inhibition: 93% (active)
[5]; at 100.0 µM
  growth inhibition: 99% (active)
[6]; at 1.2 µM
  growth inhibition: 38%
[6]; at 3.7 µM
  growth inhibition: 88% (active)
[6]; at 11.0 µM
  growth inhibition: 99% (active)
[6]; at 33.0 µM
  growth inhibition: 100% (active)
[6]; at 100.0 µM
  growth inhibition: 100% (active)
[7]; at 1.2 µM
  growth inhibition: 58%
[7]; at 3.7 µM
  growth inhibition: 90% (active)
[7]; [16]
  growth inhibition: 7%
[7]; at 11.0 µM
  growth inhibition: 97% (active)
[7]; at 33.0 µM
  growth inhibition: 100% (active)
[7]; [17]
  growth inhibition: 99% (active)
[7]; at 50.0 µM
  growth inhibition: 91.7% (active)
[7]; at 100.0 µM
  growth inhibition: 100% (active)
[8]; at 1.2 µM
  growth inhibition: 45%
[8]; at 3.7 µM
  growth inhibition: 91% (active)
[8]; [16]
  growth inhibition: 2%
[8]; at 11.0 µM
  growth inhibition: 99% (active)
[8]; at 33.0 µM
  growth inhibition: 100% (active)
[8]; [17]
  growth inhibition: 99% (active)
[8]; at 50.0 µM
  growth inhibition: 93.7% (active)
[8]; at 100.0 µM
  growth inhibition: 99% (active)
[9]; at 1.2 µM
  growth inhibition: 27%
[9]; at 3.7 µM
  growth inhibition: 90% (active)
[9]; at 11.0 µM
  growth inhibition: 99% (active)
[9]; at 33.0 µM
  growth inhibition: 100% (active)
[9]; at 100.0 µM
  growth inhibition: 99% (active)
[10]; [16]
  growth inhibition: 81% (active)
[10]; [17]
  growth inhibition: 98% (active)
[10]; at 50.0 µM
  growth inhibition: 92.8% (active)
[11]; at 1.2 µM
  growth inhibition: 40%
[11]; at 3.7 µM
  growth inhibition: 81% (active)
[11]; at 11.0 µM
  growth inhibition: 98% (active)
[11]; at 33.0 µM
  growth inhibition: 99% (active)
[11]; at 100.0 µM
  growth inhibition: 98% (active)
[12]; [16]
  growth inhibition: 47%
[12]; [17]
  growth inhibition: 98% (active)
[12]; at 50.0 µM
  growth inhibition: 92% (active)
[13]; at 1.2 µM
  growth inhibition: 28%
[13]; at 3.7 µM
  growth inhibition: 83% (active)
[13]; [16]
  growth inhibition: 91% (active)
[13]; at 11.0 µM
  growth inhibition: 99% (active)
[13]; at 33.0 µM
  growth inhibition: 100% (active)
[13]; [17]
  growth inhibition: 98% (active)
[13]; at 50.0 µM
  growth inhibition: 92.8% (active)
[13]; at 100.0 µM
  growth inhibition: 97% (active)
[14]; at 1.2 µM
  growth inhibition: 18%
[14]; at 3.7 µM
  growth inhibition: 76% (active)
[14]; at 11.0 µM
  growth inhibition: 98% (active)
[14]; at 33.0 µM
  growth inhibition: 99% (active)
[14]; at 100.0 µM
  growth inhibition: 99% (active)
[1]; at 1.2 µM
  growth inhibition: 53%
[1]; at 3.7 µM
  growth inhibition: 90% (active)
[1]; at 11.0 µM
  growth inhibition: 98% (active)
[1]; at 33.0 µM
  growth inhibition: 99% (active)
[1]; at 100.0 µM
  growth inhibition: 99% (active)
[15]; at 1.2 µM
  growth inhibition: 41%
[15]; at 3.7 µM
  growth inhibition: 89% (active)
[15]; at 11.0 µM
  growth inhibition: 98% (active)
[15]; at 33.0 µM
  growth inhibition: 99% (active)
[15]; at 100.0 µM
  growth inhibition: 99% (active)
[2]; [16]
  growth inhibition: 34%
[2]; [17]
  growth inhibition: 99% (active)
[2]; at 50.0 µM
  growth inhibition: 92% (active)
[3]; at 1.2 µM
  growth inhibition: 62%
[3]; at 3.7 µM
  growth inhibition: 89% (active)
[3]; at 11.0 µM
  growth inhibition: 98% (active)
[3]; at 33.0 µM
  growth inhibition: 99% (active)
[3]; at 100.0 µM
  growth inhibition: 99% (active)

Reference: PubChem BioAssay (NCI)
